# Pf growth 96h = Primary qHTS for delayed death inhibitors of the malarial parasite plastid, 96 hour incubation; P. falciparum luciferase reporter growth, 96 h; Potency, µM (highest dose often 28.7 µM), usual class: inhibitors; 320,000 tested, 6.9% active; AID 504834, 2011
#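 Luminescence readout: decreased luciferase signal marks inhibited growth of reporter-expressing P. falciparum in infected red cells (2% hematocrit, 0.05% parasitemia final), exposed to compound two generations (96 h, 37 C, 5% CO2).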
# Cycloheximide cs = Cycloheximide Counterscreen for Small Molecule Inhibitors of Shiga Toxin; cell reporter, cycloheximide protein synthesis inhibition counterscreen; max response, %; 300,000 tested, 12% active; AID 2314, 2010; in the data active means max response mostly above about 13%, no sharp cut-off; inactive means mostly below about 14%; further: read at 38.3 µM for the half of the compounds with a filed dose
# AMA1-RON2 inh = qHTS for Inhibitors of AMA1-RON; Towards Development of Antimalarial Drug Lead: Primary Screen; Plasmodium falciparum AMA1 (3D7) - RON2 peptide interaction; AlphaScreen AMA1-biotinylated RON2 peptide binding; Potency, µM (doses to about 58.2 µM), actives largely listed as inhibitors; 360,000 tested, 0.2% active; AID 720542, 2013; further: nearly all actives have a fitted effect of over 45% in size
#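 AMA1 (3D7) with his tag at 25 nM final met compounds first, then biotinylated RON2 peptide at 25 nM; detection used donor plus acceptor beads, 10 µg/mL apiece, read by AlphaScreen after 30 min at room temperature.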
# SARS PLpro yeast = qHTS of Yeast-based Assay for SARS-CoV PLP | S. cerevisiae expressing SARS-CoV PLpro, growth rescue | Potency, µM (highest dose often 32.9 µM), hits mostly activators | 330,000 tested, 0.19% active; calls by dose curve; further: nearly all actives have a fitted effect of over 55% in size
# Shiga toxin inh = A qHTS for Small Molecule Inhibitors of Shiga Toxin; inhibition, % at 38.7 µM; Vero cells, Shiga toxin protein synthesis inhibition reporter; 290,000 tested, 9.2% active; in the data active means inhibition mostly above about 28%, no sharp cut-off; inactive means mostly below about 43%
# Pf growth 48h = Primary qHTS for delayed death inhibitors of the malarial parasite plastid, 48 hour incubation. P. falciparum luciferase growth in erythrocytes, 48 h. Potency, µM (top dose mostly 28.7 µM), most hits filed as inhibitors. 310,000 tested, 5.9% active. AID 504832, 2011
#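 Luciferase-expressing parasites in RBCs, 2% Hct / 0.1% parasitemia final; RPMI 1640 + 0.5% Albumax; 37 C, 5% CO2, one generation; luminescence read-out, lower signal = inhibition.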
# Numbers stand for hits; - = inactive; ? = inconclusive; . = no result shown; ! = not active in a repeat; [ ] = dose if it differs, or a comment. Most compounds without a hit are left out; they make up all but 19% or so of the library. Unless noted, the call rests on the fitted dose curve; in most records, active means well fitted curve in the direction sought with a large enough effect; inconclusive means small, poorly fitted or top-dose-only effect, or another doubt; inactive means no such curve, though single readings can be large; an effect the other way counts as inactive or inconclusive.
SMILES,Pf growth 96h,Cycloheximide cs,AMA1-RON2 inh,SARS PLpro yeast,Shiga toxin inh,Pf growth 48h
Cc1cc(=O)[nH]c(NN=Cc2cc(Br)ccc2O)n1,.,.,-,.,.,.
O=C(Nc1c2c(nn1-c1ccccc1)CS(=O)(=O)C2)c1cc2ccccc2o1,-,-,-,-,-,-
O=C(c1ccccc1F)N1CCCc2ccccc21,?,29,-,-,55,-
Cc1[nH]c2ccccc2c1/C=N/Nc1ccccc1[N+](=O)[O-],-[5.75 µM],37.4,31.6µM,-,86.2,?
C=Cc1ccc(C(=O)N2CCCC(Nc3ccc4c(c3)OCCO4)C2)cc1 (configuration not stated),-,12.3,-,-,-,?
C=C(C)c1cccc(C(C)(C)NC(=O)Nc2ccc(OC)cc2)c1,?,-,-,-,-,-[5.75 µM]
O=C(COc1ccc(Cl)cc1)N1CCCC1,-,12.2,-,-,37.1,-
CC(=O)Nc1ccc(C2=NN(c3ccccc3)C(c3cccs3)C2)cc1 (configuration not stated),?,70,-,-,88,?
COc1ccc(CC(=O)Nc2cc(F)ccc2F)cc1S(=O)(=O)N1CCOCC1,.,.,-,.,.,.
COCC(C)n1c(C)cc(C(=O)COC(=O)c2n[nH]c3ccccc23)c1C (configuration not stated),.,56,-,-,129,-
O=C(/C=C/c1ccccc1)Oc1cccc2cccnc12,3.7µM,-,-,-,-,4.7µM
Cc1nc(-c2ccccn2)nc(N(C)c2ccccc2)c1Cl,1.2µM,-,-,-,-,1.7µM
CCOC(=O)c1ccc(NC(=S)N(CCCN(CC)CC)Cc2ccco2)cc1,15µM,-,-,-,-,?
Cn1c(N)c(C(=O)COC(=O)c2ccccn2)c(=O)n(C)c1=O,-,-,-,-,-,-
O=C(CCn1c(=O)oc2ccccc21)N1CCC2(CC1)OCCO2,-,14,-,-,-,-
Cc1cccc2nc(=S)n(C(=O)c3ccco3)n12,-,62,-,-,198,-
COc1ccc(C2CC(c3ccc4ccccc4c3)=NN2C(=O)CSc2ncccn2)cc1 (configuration not stated),10.4µM,14.8,-,-,43.1,?
Oc1ccc(N2CCN(C(=S)NCCc3ccccc3)CC2)cc1,-,24,-,-,-,?
COc1cccc(NC(=O)CSc2nnc(-c3ccoc3C)n2C)c1,?,-,-,-,-,-
NC(=O)C1CCN(C(=O)/C(=C/c2ccccc2)NC(=O)c2ccccc2)CC1,-,-,-,-,-,-
COc1ccc(S[C@@H](CCN2CC[C@H](O)CCC2=O)c2ccccc2)cc1,-,.,-,-,.,-
N#Cc1nc(-c2ccc(F)cc2)oc1NCCCn1ccnc1,-,39,.,-,42,-
O=C(Nc1nnc(C2CC2)s1)C1COc2ccccc2O1 (configuration not stated),-,34,-,-,-,-
CNC(=O)CSc1nc2nn(-c3ccccc3)c(=O)c-2c2n1CCCCC2,?,-,-,-,-,?
COc1ccc(CNC(=O)CN(C(=O)CCC(=O)Nc2nccs2)c2cccc(C)c2)cc1,-,-,-,-,-,-
SMILES,Pf growth 96h,Cycloheximide cs,AMA1-RON2 inh,SARS PLpro yeast,Shiga toxin inh,Pf growth 48h
CCNC(=O)C1(C)CCCN(C(=O)c2ccccc2Br)C1 (configuration not stated),.,.,-,.,.,.
Cc1coc2cc3oc(=O)c(CCC(=O)NCCN4CCOCC4)c(C)c3cc12,-,-,-,-,-,-
CCCn1nc(NC(=O)c2ccco2)c2cc3ccc(C)cc3nc21,.,-,-,-,-,-
CCc1ccc(C2NC(=S)NC3=C2C(=O)CCC3)cc1 (configuration not stated),?,-,-[2.32 µM],-,-,?
Cc1ccc(N2C(=O)C(F)(F)C2c2ccccc2)cc1 (configuration not stated),-,-,-,-,-,-
COc1ccccc1/C=C(/C(=O)OCC(=O)Nc1cc(C)ccc1C)c1ccccc1,-,-,-,-,-,-
Cc1cc(-n2c(SCc3ccccc3F)nc3n[nH]c(C)c3c2=N)ccc1Cl,4.7µM,-,-,-,-,?

# Bioassay records deposited in PubChem by National Center for Advancing Translational Sciences (NCATS).
